The sample as a whole holds a higher share of hits than the screen did.
Shiga inhibitor: blocks Shiga toxin action in Vero cells; inhibition, % at 38.7 µM; Vero cells, Shiga toxin protein synthesis inhibition reporter; 290,000 compounds, 9.2% hits; AID 2315; in the data active means inhibition mostly above about 28%, no sharp cut-off; inactive means mostly below about 43%; further: 0% is about no effect
MARV entry inh: blocks Marburg virus binding to or entry into cells | Marburg virus pseudotyped entry inhibition, cell reporter | Potency, µM (doses to about 37.8 µM), for the others: at the highest dose activity change, negative = inhibition, actives largely listed as inhibitors | 300,000 compounds, 1.8% hits; calls by dose curve; tested in HEK293 cells; further: potency means the concentration at half of the fitted maximal effect; on the % scale 0 is the no-effect control and ±100 the full control effect
Lassa entry inh: blocks Lassa virus binding to or entry into cells. Lassa virus pseudotype entry inhibition, cell reporter. Potency, µM (highest dose often 37.9 µM), for the others: at the highest dose activity change, negative = inhibition, hits mostly inhibitors. 300,000 compounds, 1.2% hits. AID 540256; calls by dose curve; tested in HEK293 cells; further: potency means the concentration at half of the fitted maximal effect; on the % scale 0 is the no-effect control and ±100 the full control effect; nearly all actives have a fitted effect of over 50% in size
AMA1 RON2 block: AMA1-RON2 (P. falciparum) interaction inhibition; AlphaScreen AMA1-biotinylated RON2 peptide binding; Potency, µM (doses to about 58.2 µM), inactives show at the highest dose activity change, negative = inhibition, hits mostly inhibitors; 360,000 compounds, 0.2% hits; AID 720542; active means well fitted inhibition curve with a large enough effect; inconclusive means small, poorly fitted or top-dose-only effect; inactive means no such curve, though single readings can be large or run the other way;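 further: potency means the concentration at half of the fitted maximal effect; 0% = vehicle wells and -100% = peptide control; nearly all actives have a fitted effect of over 45% in size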
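AMA1 (3D7) with his tag at 25 nM final met compounds first, then biotinylated RON2 peptide at 25 nM; detection used donor plus acceptor beads, 10 µg/mL apiece, read by AlphaScreen after 30 min at room temperature.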
Cycloheximide cs: counter-screen hit for Shiga toxin inhibitors, cycloheximide; cell reporter, cycloheximide protein synthesis inhibition counterscreen; max response, %; AID 2314; 300,000 compounds, 12% hits; in the data active means max response mostly above about 13%, no sharp cut-off; inactive means mostly below about 14%; further: read at 38.3 µM for the half of the compounds with a filed dose; 0% is about no effect
Active calls of the source: *; i = inactive; ? = inconclusive; · = no result given; [ ] = another dose, or the depositor's remark.

SMILES	Shiga inhibitor	MARV entry inh	Lassa entry inh	AMA1 RON2 block	Cycloheximide cs
COc1ccc(Cl)cc1C(=O)CSc1nnnn1C1CCCC1	-13.7	-18.1%	-2.3%	11.1%	-8.7
Cc1occc1-c1nnc(SCc2cc(=O)n3cc(Br)ccc3n2)n1C	-7.0	-1.0%	?	-5.7%	-5.3
CN1N=C(/C=C/c2ccccc2)CCC1=O	87.7*	?	15.2%	12.9%	28.3*
Cc1ccc(S(=O)(=O)N2CCC(=O)N(C(COCc3cccc(C)c3)Cc3ccccc3)CC2)cc1 (stereo not drawn)	32.7	?	14.6µM*	7.8%	-1.3
CC(C)Nc1ncnc2c1ncn2[C@H]1CN(Cc2cccnc2)C[C@@H](CO)O1	·	·	·	11.5%	·
O=C(c1cccc(F)c1)N1CCc2ccccc2C1	55.5*	25.5%	9.7%	5.9%	40.1*
CC(/C=C1\SC(=O)N(CC(=O)Nc2ccc(O)cc2)C1=O)=C\c1ccccc1	40.4*	-18.7%	-23.8%	-1.0%	29.1
COCCN1Cc2cccc(C(=O)Nc3cc(C)cc(C)c3)c2C1=O	-2.9	?	2.9%	7.1%	0.6
CSc1cc(-c2ccc(Cl)cc2)c(C(=O)N2CCCC2)s1	-3.6	0.0%	9.2%	-4.1%	-1.4
CO/N=C/C(C#N)=C/c1ccc(OC)cc1	60.8*	16.8%[46.1 µM]	5.1%[46.1 µM]	-2.3%	43.4*
O=C1C(C=NC2CC2)=C(O)c2ccccc21	56.6*	20.7%	?	-5.0%	37.1*
O=C(/C=C/c1ccccc1)NC(NC(=S)Nc1cccc(Cl)c1)C(Cl)(Cl)Cl (stereo not drawn)	11.1	?	9.2µM*	-6.6%	-2.2
Cc1ccc(N(CC(=O)NCc2ccco2)S(=O)(=O)c2ccccc2)cc1	30.2	-13.7%	-2.7%	-14.6%	27.0*
O=C(NC1=NCCS1)c1ccccc1Cl	15.1	?	?	0.0%	8.2*
Cc1ccc(NC(=O)CS(=O)CC(=O)N(CC(=O)NC(C)(C)C)c2cccc(C)c2C)cc1 (stereo not drawn)	-11.2	-19.8%[46.1 µM]	-1.9%	-4.8%	-4.3
CCCCOc1ccc(C2CC(=O)N(C)C2=O)cc1 (stereo not drawn)	31.7*	-1.2%	1.7%	38.4%	20.5*
O=C(CSC1=Nc2ccccc2C2CC=NN12)Nc1ccc2c(c1)OCO2 (stereo not drawn)	9.7	?	-1.9%[46.1 µM]	-12.2%	16.3*
Cc1cc(C)c2nc(NNC(=O)c3ccc(S(=O)(=O)N4CCCC(C)C4)cc3)sc2c1 (stereo not drawn)	-11.0	?	?	40.0%	-3.7
O=C(c1ccccc1)c1cnc[nH]1	19.9	2.0%[46.1 µM]	-2.3%	-24.9%	12.6*
COc1ccccc1CN1CC(C(=O)NCCN(C)CCc2ccccc2)CCC1=O (stereo not drawn)	-8.1	?	5.62µM*	0.0%	11.6
Nc1cc(S(=O)(=O)N2CCOCC2)ccc1Oc1cccc(Br)c1	·	?	?	-22.2%	·
O=C(NCCN1CCOCC1)c1sc2ccccc2c1Cl	66.4	-22.9%[46.1 µM]	3.7%	7.3%	22.9*
Cc1cccc(C)c1C(OCCN(C)C)C1CCCCC1 (stereo not drawn)	-11.3	20.6µM*	?	-28.4%	-4.2
Nc1[nH]c(C(=O)c2ccccc2)c(-c2ccccc2Br)c1C(=O)c1ccccc1	·	·	·	22.2%	·
COc1cccc(C(=O)/C=C/Nc2ccc(S(=O)(=O)Nc3ncccn3)cc2)c1	103.0*	2.9%	7.8%	7.0%[2.32 µM]	42.8*
SMILES	Shiga inhibitor	MARV entry inh	Lassa entry inh	AMA1 RON2 block	Cycloheximide cs
CCOc1ccc(Nc2cc(C)nc3nncn23)cc1	·	2.9%[46.1 µM]	3.2%[46.1 µM]	·	·
CN(C)CCCN(C(=O)c1cccs1)c1nc2ccc(F)cc2s1	·	·	22.3%[46.1 µM]	·	·
O=C(Nc1nc(-c2ccccc2)cs1)Nc1ccc(F)cc1F	59.3*	-26.9%	?	-6.2%	27.7*
O=C(COc1ccc(S(=O)(=O)N2CCCC2)cc1)NCC1CCCO1 (stereo not drawn)	8.2	-14.3%[46.1 µM]	-15.1%	1.3%	0.9
CCOc1cc(NC(=O)c2cccs2)c(OCC)cc1NC(=O)CCC(=O)NCC1CCCO1 (stereo not drawn)	17.0	2.7%[46.1 µM]	2.5%	?	-1.6
Cc1ccccc1-c1nc(CS(=O)(=O)CC(=O)NCc2cccc(Cl)c2)c(C)o1	·	-12.1%[46.1 µM]	9.8%[46.1 µM]	·	·
C(=N\Nc1ccccn1)/c1cccnc1	·	·	·	9.8%	23.5*
O=C(NNC(=O)c1cc2ccccc2oc1=O)c1ccccc1	61.8*	22.1%[46.1 µM]	?	-0.7%	19.6*
CCCC(=O)Nc1ccc(NC(=O)c2cc3ccccc3o2)c(OC)c1	·	-32.3%[46.1 µM]	-13.9%[46.1 µM]	-10.6%	38.2*
Cc1ccsc1/C=N\NC(=O)c1n[nH]c2c1CCC2	3.0	2.82µM*	6.31µM*	-6.4%[11.6 µM]	10.6*
Cc1cc2nc(SCCOC(=O)Nc3ccccc3)nc(C)c2cc1C	30.9	?	-13.0%	7.1%	-2.8
CC(C)OC(=O)C[C@H](NC(=O)OC(C)(C)C)c1ccccc1	·	-8.9%	·	·	·
CC(C)NC(=O)c1ccc2sc([C@H]3C[C@H](O)[C@@H](CO)O3)nc2c1	·	·	·	12.2%	·
N#C/C(=C\c1ccc(C(=O)O)cc1)c1ccccn1	12.9	19.0%[46.1 µM]	?	10.1%	9.3
NNC(=O)C1=NN=C(C23CC4CC(CC(C4)C2)C3)C1	·	16.8%[46.1 µM]	·	·	·
CN(C)c1ccc(C(=O)Nc2nc3c(s2)CCCC3)cc1	21.0*	?	?	-12.5%	44.8*
O=c1c(=Nc2ccccc2O)c(=O)c2ccccc12	108.5*	7.3%[46.1 µM]	12.8%	10.0%	21.5*
O=C(O)c1cc2ccccc2oc1=O	58.2*	·	·	-2.0%	42.8*
COc1ccc2nc(NC(=O)CSc3nc(C)cc(C)n3)sc2c1	-14.0	?	?	-23.4%	-3.9
CCCCSc1nsc(NC(C)=O)n1	171.4*	-7.3%	5.9%	-8.0%	43.1*
COCCn1c(C)cc(C(=O)COC(=O)C23CC4CC(CC(O)(C4)C2)C3)c1C	57.1*	?	?	14.2%	38.0*
CCC(=O)CC	5.3	·	·	·	-7.5
Cn1nnnc1SCC(=O)c1cccs1	-4.2	?	11.5%	3.1%	18.3
CC(C)(C)c1ccc(Cn2c(=O)cnc3ccccc32)cc1	89.6*	?	10µM*	37.9%	38.2*
Cc1ccc(NC(=O)NCc2ccc3c(c2)OCO3)cc1C	42.9*	-1.8%[46.1 µM]	20.3%	1.3%	23.4*
SMILES	Shiga inhibitor	MARV entry inh	Lassa entry inh	AMA1 RON2 block	Cycloheximide cs
COC1CCN(C(=O)C2CCC(=O)N(C3CCCCCC3)C2)CC1 (stereo not drawn)	51.9*	·	·	5.3%	36.5*
COc1ccc(C(=O)Nc2ccc(C(=O)OCc3cc(=O)n4nc(C5CC5)sc4n3)cc2)cc1	·	·	-5.5%[46.1 µM]	·	·
Cc1ccc(NC(=O)CNCc2ccccc2Cl)cc1S(=O)(=O)N(C)C	57.7*	3.7%	?	?	40.0*
CCn1c(=NC(=O)c2ccco2)sc2cccc(F)c21	100.8*	·	·	-7.6%	33.7*
CN(C)S(=O)(=O)c1cc(NC(=O)CN2CCN(c3ccc(O)cc3)CC2)ccc1Cl	25.0	?	?	-1.0%	-1.0
COc1ccc(C(=O)/C=C/c2ccc(O)cc2)c(O)c1C/C=C(\C)CCC=C(C)C	·	·	·	-18.1%	·
COc1ccc(CCN2CC(C(=O)N(C)Cc3ccccn3)CCC2=O)cc1 (stereo not drawn)	·	·	·	-5.5%	·
NS(=O)(=O)c1ccc(NC(=O)Nc2cccc3ccccc23)cc1	-30.2	·	·	-11.2%	11.7
CCn1c(SCC(=O)Nc2nc(C)cs2)nnc1-c1ccoc1C	-15.3	-4.8%	-8.7%	-7.8%	4.4
Cc1ccc(/C=N/N2CCN(c3ccc(Cl)cc3)CC2)o1	7.3	-9.0%	-1.0%	-6.2%	-2.8
